# Laboratory results: PubChem BioAssay (EPA / NIEHS)
# “And” between values parts separate entries of the source, which are not always exact repeats. Equal entries are not always repeated. Results filed as inconclusive are left out. The source made the active and inactive calls. Rule for the calls: active = hit-call score of the fitted dose curve at least 0.9, where 1 is the maximum; inconclusive = response in the unintended direction; inactive = score below 0.9.
# Target: human Epidermal Growth Factor Receptor (EGFR), EGFR (gene 1956) (UniProt P00533)
# Assay: NVS_ENZ_hEGFR: NovaScreen (NVS) Enzymatic Assay for human Epidermal Growth Factor Receptor (EGFR) (AID 2283151)
# Procedure: NVS_ENZ_hEGFR is a biochemical, single-readout assay that uses extracted gene-proteins in a cell-free assay. Measurements were taken 1 hour after chemical dosing in a 384-well plate.NVS_ENZ_hEGFR is one of one assay component(s) measured or calculated from the NVS_ENZ_hEGFR assay. It is designed to make measurements of enzyme activity, a form of enzyme reporter, as detected with fluorescence intensity signals by Fluorescence and electrophoretic mobility shift technology.Data from the assay component NVS_ENZ_hEGFR was analyzed into 1 assay endpoint. This assay endpoint, NVS_ENZ_hEGFR, was analyzed in the positive analysis fitting direction relative to DMSO as the negative control and baseline of activity. Using a type of enzyme reporter, loss-of-signal activity can be used to understand changes in the enzymatic activity as they relate to the gene EGFR. Furthermore, this assay endpoint can be referred to as a primary readout, because this assay has produced multiple assay endpoints where this one serves a enzymatic activity function. To generalize the intended target to other relatable targets, this assay endpoint is annotated to the kinase intended target family, where the subfamily is receptor tyrosine kinase.
# Binding assays used specific radioligands (tritiated, iodinated) with non-radioactive competitive displacement ligands in agonist or antagonist protocols (as indicated) and various reference compounds and inhibitors to titrate specific binding to receptors and transporters. Most enzyme assays (CYPs, kinases, phosphatases, proteases, HDACs) used recombinant protein and specific substrates (fluorescence mostly, some colorimetric and radioactive) and inhibitors, followed by a biochemical separation of substrate and product. All assays for the biochemical HTS were initially run in duplicate at a single concentration (10 uM for CYP450 assays and 25 uM for all others). Assay-chemical combinations meeting a pre-defined threshold (e.g., 30% inhibition and other criteria defined below) were then run in singleton concentration-response format with maximum concentration of 20 uM for CYPs and 50 uM for all others. Each assay was run with positive and negative controls, and concurrent controls on every plate. The follow-up (secondary) screen tested active chemical-pairs in concentration series, as well as a few additional assays not tested in the primary screen, some selected negative inactives, and several cases re-run in the concentration series for confirmatory purposes.
# Chain of human Epidermal Growth Factor Receptor (EGFR), EGFR (gene 1956) (P00533 whole entry, looked up): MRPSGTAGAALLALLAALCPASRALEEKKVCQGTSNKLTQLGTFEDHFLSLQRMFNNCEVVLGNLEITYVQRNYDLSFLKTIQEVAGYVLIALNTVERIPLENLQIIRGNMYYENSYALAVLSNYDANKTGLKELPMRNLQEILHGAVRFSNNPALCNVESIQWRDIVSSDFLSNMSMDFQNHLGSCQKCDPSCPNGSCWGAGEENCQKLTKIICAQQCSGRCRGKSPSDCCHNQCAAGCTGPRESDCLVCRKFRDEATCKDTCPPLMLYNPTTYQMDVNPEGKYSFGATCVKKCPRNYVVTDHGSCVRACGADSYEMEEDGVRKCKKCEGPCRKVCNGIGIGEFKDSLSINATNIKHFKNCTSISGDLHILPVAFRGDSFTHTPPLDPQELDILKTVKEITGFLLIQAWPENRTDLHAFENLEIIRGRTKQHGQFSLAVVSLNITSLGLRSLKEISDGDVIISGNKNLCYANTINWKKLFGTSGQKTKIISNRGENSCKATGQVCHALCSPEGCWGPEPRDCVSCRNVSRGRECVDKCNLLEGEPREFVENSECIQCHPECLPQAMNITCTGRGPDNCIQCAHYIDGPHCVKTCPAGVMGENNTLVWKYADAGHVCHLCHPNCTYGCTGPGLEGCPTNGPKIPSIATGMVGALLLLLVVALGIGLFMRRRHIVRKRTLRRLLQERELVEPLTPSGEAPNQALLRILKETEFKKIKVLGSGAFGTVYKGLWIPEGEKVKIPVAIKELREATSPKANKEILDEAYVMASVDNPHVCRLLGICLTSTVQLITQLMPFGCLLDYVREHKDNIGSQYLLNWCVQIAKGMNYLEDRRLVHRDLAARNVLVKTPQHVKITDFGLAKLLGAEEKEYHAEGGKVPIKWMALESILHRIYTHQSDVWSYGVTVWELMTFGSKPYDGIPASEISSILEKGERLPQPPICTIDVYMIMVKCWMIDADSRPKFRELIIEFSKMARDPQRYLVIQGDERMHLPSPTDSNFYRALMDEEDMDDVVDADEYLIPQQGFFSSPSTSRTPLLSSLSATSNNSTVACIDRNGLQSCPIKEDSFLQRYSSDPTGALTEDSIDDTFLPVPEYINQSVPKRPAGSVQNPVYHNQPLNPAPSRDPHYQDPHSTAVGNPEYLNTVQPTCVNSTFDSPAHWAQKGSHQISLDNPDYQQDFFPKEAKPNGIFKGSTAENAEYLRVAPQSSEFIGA
Compound,outcome,AC50
Cc1ccc(N)cc1O,inactive,–
CC(C)(c1ccc(O)cc1)c1ccc(O)cc1,inactive,–
S=C(S)NCCNC(=S)S.[Mn+2].[S-]C([S-])=NCCN=C([S-])[S-].[Zn+2],–,9.13 µM (active) and 9.55 µM (active) and 21.4 µM (active)
O=C(O)c1cccc(Oc2ccccc2)c1,inactive,–
CC/C(=C(/CC)c1ccc(O)cc1)c1ccc(O)cc1,inactive,–
COC(=O)[C@H]1[C@H]2C[C@@H]3c4[nH]c5cc(OC)ccc5c4CCN3C[C@H]2C[C@@H](OC(=O)c2cc(OC)c(OC)c(OC)c2)[C@@H]1OC,inactive,–
CCN(Cc1cccc(S(=O)(=O)O)c1)c1ccc(C(=C2C=CC(=[N+](CC)Cc3cccc(S(=O)(=O)O)c3)C=C2)c2ccccc2S(=O)(=O)[O-])cc1,–,12.1 µM (active)
CCO[Si](CCCNC(N)=O)(OCC)OCC,inactive,–
CCCCCCCCCCCCc1ccccc1S(=O)(=O)O,–,12.6 µM (active)
CC(C)CCCCCCc1ccc(O)cc1,inactive,–
O=C(c1ccc(O)cc1O)c1ccc(O)cc1O,–,25 µM (active)
N#C[C@@H]1CC(F)(F)CN1C(=O)CNC1CC2CCC(C1)N2c1ncccn1 (stereo not given in full),inactive,–
O=C(OCCCCCOC(=O)c1ccccc1)c1ccccc1,inactive,–
CN1C(=O)N(c2ccccc2Br)Cc2cnc(Nc3ccc4c(c3)OCC(CO)O4)nc21 (stereo not given),–,0.00229 µM (active)
CCc1c(C(=O)NN2CCCCC2)nn(-c2ccc(Cl)cc2Cl)c1-c1ccc(Br)cc1,inactive,–
O=C(O)c1[nH]n(-c2ccc(S(=O)(=O)O)cc2)c(=O)c1N=Nc1ccc(S(=O)(=O)O)cc1,inactive,–
CC(=O)Oc1ccccc1C(=O)O,inactive,–
COc1c(Cl)ccc(Cl)c1C(=O)O,inactive,–

Compound,outcome,AC50
CCCC(CCC)C(=O)O,inactive,–
COc1cc(C(=O)NC2CCN(C)CC2)ccc1Nc1ncc2c(n1)N(C1CCCC1)CC(F)(F)C(=O)N2C,–,12.2 µM (active)
FC(F)(F)C(F)(F)C(F)(F)C(F)(F)C(F)(F)C(F)(F)CCI,inactive,–
CN(C)C(=O)NC1(c2ccccc2)CCN(CCC[C@]2(c3ccc(Cl)c(Cl)c3)CCCN(C(=O)c3ccccc3)C2)CC1,inactive,–
NCCO,inactive,–
CC(C)CCCCCCOC(=O)C1CCCCC1C(=O)OCCCCCCC(C)C (stereo not given),inactive,–
O=C(Oc1ccccc1)c1cccc(C(=O)Oc2ccccc2)c1,inactive,–
Cc1ncc([C@@H](CCCCCCc2ccc3c(n2)NCCC3)CC(=O)O)cn1,inactive,–
O=C(O)c1cc(N=Nc2ccc(S(=O)(=O)Nc3ccccn3)cc2)ccc1O,–,3.95 µM (active)
CCCCCCCC/C=C\CCCCCCCC(=O)OC[C@@H](O)[C@H]1OC[C@H](O)[C@H]1O,inactive,–
Nc1ccc2c(c1)C(=O)c1ccccc1C2=O,inactive,–
Cc1ccc2ncccc2c1,inactive,–
O=c1[nH]cnc2c1ncn2[C@H]1CC[C@@H](CO)O1,inactive,–
O=C(O)Cc1cc(I)c(Oc2cc(I)c(O)c(I)c2)c(I)c1,inactive,–
O=C(O)Cc1cc(I)c(Oc2ccc(O)c(I)c2)c(I)c1,inactive,–
NC=O,inactive,–
CCCCCCC(CCCCCCCCCCC(=O)OCC(COC(C)=O)OC(C)=O)OC(C)=O (stereo not given),inactive,–
